High-throughput results as filed in PubChem BioAssay.
Compounds with a hit are over-represented: about 1.3% of the library has one in this group of screens.
Mtb hypoxia inh – inhibitors of hypoxia-regulated fluorescent reporter in Mycobacterium tuberculosis | M. tuberculosis hypoxia-regulated fluorescent reporter, fluorescence | fluorescence inhibition, % (no concentration beside the values) | hit rate 0.1% among 300,000 | AID 1159583; in the data active = fluorescence inhibition mostly above about 23%, no sharp cut-off; inactive = mostly below about 17%
RN4220 kill – kills Staphylococcus aureus RN4220 | S. aureus RN4220 growth, OD600, 16 h | inhibition, % (test concentration not listed) | hit rate 0.33% among 330,000; in the data active = inhibition above about 85%;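 note: plate controls were untreated cells for no effect and reference antibiotic for full effect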
MazF activator – increases E. coli MazEF RNase cleavage of RNA; activation, % at 20 µM; FAM/BHQ RNA-DNA oligo cleavage fluorescence, 5 h; AID 504720; P0AE70; hit rate 0.32% among 350,000; in the data active = activation above about 50%
Target sequence (P0AE70 whole entry, looked up): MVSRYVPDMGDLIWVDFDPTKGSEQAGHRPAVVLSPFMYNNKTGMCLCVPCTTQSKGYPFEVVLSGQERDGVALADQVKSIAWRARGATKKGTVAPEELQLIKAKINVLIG
PfHsp40 yeast – rescue of PfHsp40-mediated yeast toxicity; AID 504582; hit rate 0.68% among 340,000; growth rescue, % at 12.5 µM; S. cerevisiae expressing PfHsp40, growth rescue, ATP luminescence; in the data active = growth rescue above about 28%, passing the limit was not always enough;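 note: yeast W303a lacking pdr1 and pdr3 grown in galactose medium; growth measured after three days at 30 °C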
TcdB inh – TcdB glycohydrolase inhibition. TcdB glycohydrolase enzymatic assay, plate reader. inhibition, % at 9.99 µM. hit rate 0.24% among 350,000; in the data active = inhibition above about 10%
ugtP null kill – compounds lethal to S. aureus RN4220 ugtP deletion mutant | OD600 growth, 16 h | growth inhibition, % (concentration not given with the values) | hit rate 0.54% among 330,000 | AID 1259309; in the data active = growth inhibition above about 68%;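 note: plate controls were untreated wells for no effect and antibiotic for full effect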
Numbers without * were called inactive; u = inconclusive; x = no result given.

SMILES | Mtb hypoxia inh | RN4220 kill | MazF activator | PfHsp40 yeast | TcdB inh | ugtP null kill
CCn1c(SCC(=O)N2CCCc3ccccc32)nnc1-c1ccco1 | 19 | -13 | 3 | 48* | x | -1
CCOc1ccc2oc(C(=O)OCC(=O)NCc3ccc(OC)cc3)c(C)c2c1 | 32* | 7 | 0 | -1 | 0 | 11
Cc1cc2[nH]c3c(c[n+](C)c4ccccc34)c2cc1C | 64* | 20 | -11 | 0 | 3 | 13
CC(C)c1ccc(NC(=O)C(c2ccc3c(c2)OCO3)N2CCCCC2)cc1 (configuration not stated) | 2 | -1 | 0 | 1 | 2 | 10
O=C1NCC(Cc2cccc3ccccc23)N(CCc2cc(C(F)(F)F)cc(C(F)(F)F)c2)C1=O (configuration not stated) | 9 | 1 | x | x | x | 6
CCCCCCC(C)(C)c1ccc([C@@H]2C[C@H](O)CC[C@H]2CCCO)c(O)c1 | x | x | 14 | 68* | 2 | x
COc1ccc(C=N/N=C2/NC(=O)CC(C(=O)O)S2)cc1 (configuration not stated) | 4 | -1 | x | x | x | 4
C[C@@H]1CCCCO[C@@H](CN(C)CC2CCCCC2)[C@H](C)CN([C@H](C)CO)C(=O)c2cc(NS(=O)(=O)c3ccccc3)ccc2O1 | x | x | x | x | 0 | x
C=CCOC(=O)C1=C(C)NC(SC)=C(C#N)C1c1cccs1 (configuration not stated) | x | 3 | 3 | -1 | x | 9
C[C@H](CO)N1C[C@H](C)[C@@H](CN(C)Cc2ccc(Oc3ccccc3)cc2)Oc2ncc(-c3ccncc3)cc2C1=O | x | x | x | x | 1 | x
CCNC(=O)Nc1ccc2c(c1)C(=O)N(C)[C@H]1CC[C@@H](CC(=O)NC3CCCCC3)O[C@H]1CO2 | x | x | x | x | -1 | x
Fc1ccc(-c2nc(-c3cccs3)[nH]c2-c2ccc(F)cc2)cc1 | -4 | 21 | 8 | 129* | -6 | 8
CCCCCCCC/C=C\CCCCCCCC(=O)NCCO | x | x | -6 | 67* | 2 | x
O=C1CC(N2CCCCCC2)C(=O)N1c1ccc2c(c1)OCO2 (configuration not stated) | 5 | 20 | -3 | 78* | 0 | 14
CN(C)c1ccc(/C=C/c2ccc3c4ccccc4ccc3[n+]2-c2ccccc2)cc1 | x | 98* | -10 | 0 | 0 | 98*
COc1ccc(-c2nc(/C=C3\C(C)=Nc4ccccc43)c(O)o2)cc1 | 6 | 91* | -63 | -1 | 0 | 92*
CC(C)NC(=O)N1[C@@H](CO)[C@@H](c2ccccc2)C12CN(C(=O)c1ccccn1)C2 | x | x | x | x | 1 | x
CCCCCCCCCCCCCC(=O)NO | x | x | -12 | 264* | 0 | x
Cc1ccc(CNC(=O)CCn2cc(-c3ccc(C)cc3)nc2CCN)cc1 | x | x | 3 | 40* | 0 | x
CCC(=O)Nc1cccc(C2=NOC3(C2)CC(C(N)=O)N(C(=O)Cc2ccc([N+](=O)[O-])cc2)C3)c1 (configuration not stated) | 0 | -2 | x | x | x | -16
CCC(=O)NN=Cc1ccc(-c2ccc(Cl)cc2)o1 | 3 | 10 | x | x | x | 5
COc1ccc(NC(=O)Nc2ccc3c(c2)[C@@H]2C[C@H](CC(=O)NC4CCCC4)O[C@@H](CO)[C@@H]2O3)cc1 | x | x | x | x | 0 | x
O=C(CCSc1nnc(-c2ccncc2)o1)Nc1cccc(Cl)c1 | 16 | -4 | 13 | 0 | 1 | 7
CCCOc1ccc2ccccc2c1/C=C1\SC(=O)NC1=O | 12 | 4 | -5 | 504* | 0 | 19
C=CCn1c(=O)c(C(=O)NCCNCC)c(O)c2ccccc21 | 7 | 2 | -3 | 0 | -8 | 6
SMILES | Mtb hypoxia inh | RN4220 kill | MazF activator | PfHsp40 yeast | TcdB inh | ugtP null kill
Cc1c(N=C(N)N=C(N)Nc2ccc(Br)cc2)c(=O)n(-c2ccccc2)n1C | 10 | 3 | x | x | x | 8
COc1ccccc1N(CCC#N)C(=O)CSc1nc(-c2ccccc2)cn1N | -1 | -5 | -16 | 36* | x | -6
COc1ccc(C2=CSC(N=Cc3ccc(F)cc3)=NN2)cc1 | 39* | -2 | x | x | x | -18
O=C(NC(=S)Nc1ccc(S(=O)(=O)Nc2nccs2)cc1)c1ccccc1 | 15 | 14 | -1 | -1 | x | 91*
COc1ccc(-c2ccc(/C=C3\C(=O)N(c4ccccc4)N=C3c3ccccc3)o2)c([N+](=O)[O-])c1 | x | -7 | -4 | 0 | x | 2
Cc1cc(Nc2cccc(F)c2)n2c(n1)nc1ccccc12 | 4 | 2 | 57* | -1 | 2 | -10
C=CC(C)N1C(=O)S/C(=C\c2ccc(N3CCOCC3)cc2C)C1=O (configuration not stated) | 4 | 5 | 43 | 0 | 1 | -10
CC(=O)c1ccc(NC(=O)CNCC(c2ccccc2)N(C)C)cc1 (configuration not stated) | -2 | -2 | 1 | u | 15* | 0
CCOC(=O)Nc1nc(-c2ccccc2)c(C(=O)c2ccccc2)s1 | 1 | 18 | 1 | -1 | x | -14
CCS(=O)(=O)c1ccc(N=Nc2ccc(O)c3ncccc23)c(OC)c1 | 16 | 2 | 2 | 214* | -1 | -15
Cc1ccc(NC(=O)c2ccc(NCc3ccco3)c([N+](=O)[O-])c2)cc1Cl | -4 | 0 | 334* | -1 | x | 0
CCn1c(O)c(C2=c3ccccc3=NC2=O)c2cc(Br)ccc21 | 7 | 100* | 9 | x | 1 | 101*
CN1CCN(C(=O)C[C@H]2C=C[C@@H](NC(=O)Cc3ccccn3)[C@@H](CO)O2)CC1 | x | x | x | x | 0 | x
CCOc1ccc(C=NNc2ccc(C(F)(F)F)cc2[N+](=O)[O-])cc1O | 9 | 4 | x | x | x | 5
O=C1c2ccccc2NC(c2ccc(-c3ccc(Br)cc3)o2)N1O (configuration not stated) | 5 | 10 | -6 | 0 | -1 | -26
Cc1cccc(O)c1C | x | 4 | 9 | 0 | 0 | 9
Cc1ccc(/C=C/C(=O)c2cc(Br)ccc2OC(=O)c2ccco2)cc1 | 6 | 2 | -3 | 0 | x | 27
Cc1ccc(O)c(-c2cc(-c3ccccc3C)[nH]n2)c1 | x | x | 17 | 322* | x | x
COc1ccc(CN(C)C(=O)COC(=O)c2cc([N+](=O)[O-])ccc2N2CCCC2)c(OC)c1OC | 22* | 4 | 5 | 0 | 1 | 5
O=C(CSc1nnc(NC(=O)c2c(F)cccc2F)s1)Nc1ccc(F)cc1 | 14 | 5 | 179* | 0 | -2 | 8
Cc1ccc(/C=C2/Sc3ccc(C(=O)N4CCN(C)CC4)cc3NC2=O)cc1 | 6 | -2 | -13 | -1 | 0 | -2
O=C(CCl)N(c1ccc(Cl)cc1)c1c[nH]c2ccccc12 | 36* | 90* | -1 | 0 | x | 97*
Cc1ccc(/C=C2\SC(=S)N(CCC(=O)Nc3cccnc3)C2=O)cc1 | 0 | 2 | 82* | -1 | 1 | -4
COc1ccc(OCc2cc(-c3ccc(Cl)cc3)no2)cc1 | 3 | 4 | 2 | 6 | 19* | 4
S=C(NN=Cc1ccccn1)N(Cc1ccccn1)Cc1ccccn1 | x | x | 7 | 1 | -6 | x
CN(C)CCCNCCCNC(=O)C(=NO)c1ccccc1 | -6 | 2 | x | x | x | 13
